Test results: the supplement of paper PMC6555819

How the values were obtained:
Assay in all cases: PBM binding z-score (relative to random genomic background probes); higher = stronger binding; sequences stand for … in GC…GCGATTGACAGCGTAGAATGAAGG
[1] = system: FXR:RXRa (NR concentration 270 nM, RXRa partner concentration 90 nM)
Outline: (§1)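 Binding buffer was PBS pH 7.4 with 2% milk, 0.02% Triton X-100, 1 mM DTT, 0.2 mg/mL BSA and 0.4 mg/ml salmon testes DNA. In it, ligand-free nuclear receptor dimers were incubated 1 h on custom Agilent 4×180K protein-binding microarrays carrying double-stranded probes. Antibodies against each partner (one per run) detected binding, and z-scores were calculated against random background probes after regression normalization of scanned fluorescence.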

[2] = system: LXRa:RXRa (NR concentration 270 nM, RXRa partner concentration 90 nM)
Outline: as §1

[3] = system: LXRa homodimer (NR concentration 270 nM)
Outline: as §1

[4] = system: LXRb:RXRa (NR concentration 270 nM, RXRa partner concentration 90 nM)
Outline: as §1

[5] = system: LXRb homodimer (NR concentration 270 nM)
Outline: as §1

[6] = system: PPARa:RXRa (NR concentration 270 nM, RXRa partner concentration 90 nM)
Outline: as §1

[7] = system: PPARg:RXRa (NR concentration 180 nM, RXRa partner concentration 90 nM)
Outline: as §1

[8] = system: PPARg:RXRa 270nM:90nM, anti-RXR (NR concentration 270 nM, RXRa partner concentration 90 nM)
Outline: as §1

[9] = system: PPARg:RXRa 30nM:10nM, anti-RXR (NR concentration 30 nM, RXRa partner concentration 10 nM)
Outline: as §1

[10] = system: PPARg:RXRa 90nM:30nM, anti-RXR (NR concentration 90 nM, RXRa partner concentration 30 nM)
Outline: as §1

[11] = system: PPARg:RXRa DBDmut IVT, anti-RXR (DBD mutation: RXRa K156A/R161A, NR concentration 270 nM, RXRa partner concentration 90 nM)
Outline: as §1

[12] = system: PPARg:RXRa IVT, anti-PPARg (NR concentration 270 nM, RXRa partner concentration 90 nM)
Outline: as §1

[13] = system: PPARg DBDmut:RXRa IVT, anti-PPARg (DBD mutation: PPARg1 K132A/R137A, NR concentration 270 nM, RXRa partner concentration 90 nM)
Outline: as §1

[14] = system: PPARg DBDmut IVT, anti-PPARg (DBD mutation: PPARg1 K132A/R137A, NR concentration 270 nM)
Outline: as §1

[15] = system: PPARg homodimer (NR concentration 180 nM)
Outline: as §1

[16] = system: PXR:RXRa (NR concentration 270 nM, RXRa partner concentration 90 nM)
Outline: as §1

[17] = system: PXR homodimer (NR concentration 270 nM)
Outline: as §1

[18] = system: RARa:RXR (NR concentration 270 nM, RXRa partner concentration 90 nM)
Outline: as §1

[19] = system: RARa homodimer (NR concentration 270 nM)
Outline: as §1

[20] = system: RARb:RXRa (NR concentration 270 nM, RXRa partner concentration 90 nM)
Outline: as §1

Sequence | PBM binding z-score [1] | PBM binding z-score [2] | PBM binding z-score [3] | PBM binding z-score [4] | PBM binding z-score [5] | PBM binding z-score [6] | PBM binding z-score [7] | PBM binding z-score [8] | PBM binding z-score [9] | PBM binding z-score [10] | PBM binding z-score [11] | PBM binding z-score [12] | PBM binding z-score [13] | PBM binding z-score [14] | PBM binding z-score [15] | PBM binding z-score [16] | PBM binding z-score [17] | PBM binding z-score [18] | PBM binding z-score [19] | PBM binding z-score [20]
ATCTCTAGGTAAGAAGTTCAGTGAAAGAGAGGAC | 0.325 | 0.566 | 0.243 | 0.366 | 0.539 | 0.924 | 1 | 2.09 | 0.954 | 1.86 | 1.18 | 1.29 | 0.696 | 1.32 | 1.05 | 0.898 | 1.32 | 0.518 | 0.598 | 1.49
CCTATTAGTTTACCATAAGGGCAACCGAAGCTCG | 0.454 | 0.693 | 0.603 | 0.679 | 0.527 | 0.641 | 0.273 | 0.684 | 0.33 | 0.455 | 0.246 | 0.459 | 0.256 | 1.25 | 1.47 | 0.681 | 1.08 | 0.819 | 1.51 | 1.6
CGTCCAAGGTCGTAGGAGGTCAGTGAAGACAGAT | 4.38 | 4.75 | 1.14 | 3.33 | -0.833 | 4.12 | 1.79 | 2.5 | 0.257 | 1.32 | 0.632 | 1.67 | -0.489 | -0.725 | 2.21 | 5.77 | 1.8 | 4.37 | 0.332 | 3.82
TCTTGTAAATCAATAGAGGTTAAGAAAGTGCGCT | 0.793 | 3.32 | 0.658 | 1.86 | 0.26 | 1.86 | 0.0624 | 1.82 | 3.77 | 2.44 | 2.07 | 0.72 | 0.946 | 0.876 | 0.652 | 2.65 | 0.467 | 1.72 | 0.812 | 1.13
TCGAGAAGGTTAGGGGCATTCAGAATGGCGTCGA | 0.95 | 0.839 | -0.359 | 1.38 | -0.293 | 1.83 | 0.297 | 1.19 | 2.23 | 1.43 | 1.15 | 0.162 | -1.01 | -0.967 | 0.818 | 0.866 | -0.0334 | 0.991 | 0.387 | 2.02
GCGATTGGGGCAAAGCAGGTTACCATAAGGTTGG | 0.351 | 0.0851 | -0.253 | 0.678 | -0.273 | 1.11 | 0.77 | 0.405 | -0.0974 | 0.132 | 2.25 | 1.69 | -0.0926 | -0.514 | 0.213 | 0.707 | -0.215 | 1.13 | 0.0153 | 0.946
CCTACTGGGCCATCAGGTCATTGCTATCAACGTT | 1.55 | 1.63 | 1.36 | 1.64 | -0.479 | 2.83 | 2.62 | 3.75 | 1.26 | 2.92 | 4.86 | 4.95 | 0.318 | -0.34 | 1.02 | 1.75 | 0.209 | 2.17 | -0.0297 | 2.35
AGATTGAGGTTAAGATCAGGGAAACAGAATACAT | 2.48 | 2.1 | 0.386 | 2.06 | 0.34 | 3.45 | 1.96 | 2.19 | 0.935 | 1.82 | 2.1 | 2.29 | 1.37 | 1.38 | 1.06 | 1.3 | 0.986 | 1.87 | 1.33 | 2.08
GCTAGTTGGTCAGTAAAAGCTCACACACCGGTCG | -0.135 | -0.249 | -0.0683 | -0.56 | -0.539 | -0.386 | 0.13 | -0.0391 | -0.355 | -0.193 | 0.623 | -0.0359 | -1.02 | -0.165 | -0.00408 | -0.622 | -0.0329 | -0.419 | 0.154 | 0.596
ACTATTAGTCGACTTAGGGCAACCGATACGACGC | -0.365 | -0.211 | -0.355 | -0.374 | 0.47 | -0.446 | 0.825 | 0.138 | 0.0617 | 0.0451 | 0.19 | 0.646 | 0.629 | 1.12 | -0.309 | -0.188 | -0.351 | 0.128 | -0.494 | 0.711
CATACGGGGTCAGCTAGGCCAGAGTAGGGACGGC | 7.18 | 5.6 | 0.0211 | 4.81 | 1.12 | 6.17 | 7.29 | 6.63 | 3.71 | 5.39 | 2.55 | 4.45 | 1.49 | 1.86 | 2.4 | 4.79 | 0.529 | 5.51 | 0.858 | 4.84
CTCGAAAGGTCGGTTGCGGTGAGTATACGGATAA | 2.08 | 1.5 | 0.16 | 1.38 | 0.241 | 2.17 | 0.168 | 0.893 | 0.195 | 0.654 | 0.303 | 0.901 | 0.157 | 0.202 | 0.797 | 1.4 | -0.173 | 1.62 | -0.203 | 2.92
AGAATGATGTTATACGTAGATCAGGGAAGAAAGT | -0.301 | -0.398 | -0.0367 | -0.288 | -0.0572 | -0.192 | 0.88 | -0.156 | 0.198 | -0.0681 | -0.521 | -0.0838 | 1.57 | 1.74 | -0.218 | -0.0656 | 0.403 | -0.276 | -0.0154 | -0.18
TAGCCTAGGTCATTGGGCAAGTATAGTACGCATC | 4.44 | 3.37 | 0.712 | 2.16 | 0.361 | 3.46 | 2.93 | 3.07 | 0.725 | 1.95 | 1.66 | 3.17 | 0.399 | -0.561 | 1.19 | 1.64 | -0.337 | 2.38 | -0.275 | 3.66
ATGTCTAGGTAAAGATAGTTCAGTGAATGCAAAT | 0.0456 | 4.09 | 0.552 | 0.617 | 0.0209 | 0.376 | 0.701 | 0.217 | 0.312 | 0.184 | 1.16 | 1.51 | 0.413 | 1.23 | 0.188 | 0.798 | 0.588 | 0.428 | 0.724 | 0.63
CGAACGAGGGCATGAGTGGATAGCAAATGCCGAT | 0.364 | 0.334 | -0.533 | 0.059 | -0.983 | 1.22 | 1.27 | 0.947 | 0.0449 | 0.449 | 2.74 | 1.85 | -0.478 | -0.831 | -0.474 | 0.213 | -0.305 | 0.373 | -0.274 | 1.91
